Out of some 48,000 compounds screened, about 13,000 (27%) showed an effect of 50% or more. The list shows a part of the results.
test system: Wolbachia pipientis; experiment: Anti-Wolbachia Cell-Based Screen; assay type: functional; design: scale not given: in the data most compounds retested in dose-response had high values; conditions: 5 µM

Row | SMILES | Percent Effect
1 | CN(CC1CCN(CCO)CC1)CC(O)c1ccc(F)c(F)c1 (centres undefined) | 6.752%
2 | Clc1ccc(-n2cc(CNC3CCc4ncnn4C3)cn2)cc1 (centres undefined) | -12.36%
3 | COc1cc(OC)c(-n2nnc(C(=O)O)c2C)cc1Cl | -3.799%
4 | Cn1cccc1C(=O)N[C@@H]1CN(Cc2ccsc2)[C@@H]2COC[C@@H]21.O=C(O)C(F)(F)F | -6.344%
5 | Cc1cccc(C)c1C(=O)N1C[C@@H](CN2CCOCC2)[C@@H](CO)C1 | -12.05%
6 | CCn1c(C)cc(C(=O)N2CCCC(c3nc(C)no3)C2)c1C (centres undefined) | 12.03%
7 | O=C(NCCNc1ncccn1)c1ccc(-c2ccco2)[nH]c1=O | 7.88%
8 | CC(C)S(=O)(=O)N1C[C@@H](O)[C@H](N(C)Cc2ccc(F)cc2)C1 | 92.86%
9 | CCc1nccn1-c1cccc(C2CCCN2S(=O)(=O)N(C)C)n1 (centres undefined) | 103.4%
10 | Cc1nc(N)cc(NCc2csc(N(C)C)n2)n1 | -17.8%
11 | Cc1ccc(C(=O)NC2CCCN(c3ncccn3)C2)cn1 (centres undefined) | 6.467%
12 | O=C(NC[C@]1(O)CN(Cc2ccc(F)cc2)C[C@H]1O)c1ccccn1 | 127.5%
13 | Cc1ccc(S(C)(=O)=O)cc1C(=O)N(C)Cc1ccco1 | 9.899%
14 | COc1cc(C)nc(N2CCN(C(=O)c3cc(Cl)c[nH]3)CC2)n1 | 7.277%
15 | CCNC(=O)N1CC(c2nc(Cc3ccccc3)no2)C1 | -5.949%
16 | CC(CNC(=O)c1c[nH]nn1)Oc1ccc(Cl)cc1 (centres undefined) | 99.95%
17 | CN(C)CCOCC1CN(Cc2ccccn2)Cc2nnn(C)c21.O=C(O)C(F)(F)F.O=C(O)C(F)(F)F.O=C(O)C(F)(F)F (centres undefined) | 99.25%
18 | Cc1ccccc1OC1CCN(C(=O)c2c[nH]c(=O)[nH]c2=O)CC1 | 25.29%
19 | Cc1nc(-c2cn(CCN)nn2)n(-c2ccc3c(c2)CCC3)n1 | -87.51%
20 | Cc1cc(NCc2nnc3n2CCC3)n2nc(C)c(C)c2n1 | 8.542%
21 | Cc1ccc(CN(C(=O)c2cccc(NC(N)=O)c2)C2CC2)o1 | -0.2723%
22 | O=C(NCCN1CCOCC1)c1cc(-c2ccc(Cl)s2)[nH]n1 | 11.57%

Row | SMILES | Percent Effect
23 | NC(=O)N1CCCC(C(=O)NCCOc2ccc(F)cc2F)C1 (centres undefined) | -7.563%
24 | COc1ccc(CNC(=O)NCCc2nc(C)c(C)s2)cn1 | -8.722%
25 | Cc1nc(-c2ccccc2)sc1CSCCS(C)(=O)=O | 5.255%
26 | Cc1cc(CNCC2(O)CCOCC2)ccc1Br | -3.743%
27 | CCn1ccnc1CN1CCCC(CO)(Cc2cccc(OC)c2)C1 (centres undefined) | 5.509%
28 | Cc1nnc(N2C[C@H](OCCCn3cccn3)[C@H]3OCCC[C@H]32)s1 | 1.098%
29 | O=C(CSc1ccc2c(c1)OCCO2)NS(=O)(=O)c1cccnc1 | 7.646%
30 | CCOC(=O)Cc1csc(NC(=O)c2ccc(=O)[nH]n2)n1 | 95.75%
31 | CC(c1cccc(-c2ncc(C#N)c(N)n2)c1)N(C)C (centres undefined) | 111.9%
32 | Cc1cccc(CN2C[C@@H](CN3CCCN(C)CC3)C[C@H](CO)C2)n1 | -14.48%
33 | N#Cc1ccc(C(=O)N2CCCC3(C=Cc4ccccc4O3)CC2)cn1 (centres undefined) | 6.705%
34 | COCCCN(C)C(=O)Cn1cccc(OC)c1=O | -68.57%
35 | N#CCc1ccc(NC(=O)N[C@H](CO)Cc2ccc(O)cc2)cc1 | -6.882%
36 | O=C(NCc1cccc(F)c1)N1CCc2ncnc(NC3CC3)c2CC1 | 117.5%
37 | CCN1CCN(Cc2nc(Cc3ccccc3)n[nH]2)CC1 | 2.697%
38 | CC(=O)N1[C@H](Cn2cncn2)C[C@@H]2CN(CC3CC3)CC[C@@H]21.O=C(O)C(F)(F)F | -0.2509%
39 | Cc1nnc(N2C[C@@H](OCCCn3cccn3)[C@H]3OCCC[C@H]32)s1.O=C(O)C(F)(F)F.O=C(O)C(F)(F)F | 12.15%
40 | CCN(CC(=O)Nc1c(C)nn(C)c1C)CC(O)c1ccc(C)cc1 (centres undefined) | 2.184%
41 | COc1ccc(C)cc1-n1cnnc1C1CCCN(C)C1 (centres undefined) | 8.034%
42 | O=C(NC1CC1)c1cn(C2CCN(c3cc(C4CC4)ncn3)CC2)nn1 | -15.81%
43 | Cc1ccc(-c2nc(CCNCc3ccncc3)co2)cc1 | 83.41%
44 | CCS(=O)(=O)N1CCCn2cnc(COc3cccnc3)c2C1.O=C(O)C(F)(F)F | 90.76%

Row | SMILES | Percent Effect
45 | CCOC1CC2(CCN(CCO)CC2)c2ccc(C)cc21 (centres undefined) | 12.38%
46 | CN(Cc1ccccc1)C(=O)c1cc2c(c(S(N)(=O)=O)c1)CCC2 | -0.2198%
47 | CN1CCN(Cc2cccnc2)C2(CCN(C3CCOCC3)C2)C1=O.O=C(O)C(F)(F)F.O=C(O)C(F)(F)F.O=C(O)C(F)(F)F (centres undefined) | 4.033%
48 | CCCS(=O)(=O)CC(=O)N1CCCC1c1noc(C2CC2)n1 (centres undefined) | -6.337%
49 | N#CC1COCCN1C(=O)c1ccc2[nH]cnc2c1 (centres undefined) | 108.9%
50 | FC(F)(F)c1cc(N2CCc3ncnc(NC4CC4)c3CC2)ncn1 | -22.18%
51 | CC(C)c1ccc(OCCC(=O)N(C)CC(=O)N(C)C)cc1 | -12.7%
52 | CSc1[nH]nc(NC(=O)c2ccncc2)c1C#N | 113.4%
53 | Cc1cccc(C(=O)NC2CCN(c3cnn(C)c3)C2=O)c1C (centres undefined) | 3.687%
54 | Cc1cnccc1NCCNC(=O)[C@H]1CNC[C@H](C(=O)N2CCCC2)C1 | 142%
55 | O=C(Cc1ccc2c(c1)OCC2)Nc1nc(C(F)(F)F)n[nH]1 | 131.9%
56 | CN(C)C(=O)COC1COC2(CCN(c3ncccn3)CC2)C1 (centres undefined) | 5.74%
57 | CC(NC(=O)COc1ccc(Cl)cc1Cl)c1nncn1C(C)C (centres undefined) | 0.4331%
58 | CCOc1cc(C)nc(N2CCN(C(=O)c3cc(Cl)c[nH]3)CC2)n1 | 4.417%
59 | CC(C)NC(=O)c1nc2c(s1)CCCN2C(C)C | 3.81%
60 | CC[C@@H](CO)Nc1nccc(-c2c[nH]c3cc(C(=O)OC)ccc23)n1 | 73.76%
61 | COc1cccc(OC)c1OCCN1C(=O)CCNC1=O | 70.56%
62 | COCC1CCCCN1C(=O)c1cc(-c2cccc(OC)c2)n[nH]1 (centres undefined) | -6.685%
63 | Cc1cnc(-c2nc(C3CCCN(Cc4ccccc4C)C3)no2)cn1.Cl (centres undefined) | 93.62%
64 | Cc1nc(CN(C)C2CCN(Cc3ccc4c(c3)OCCO4)C2)no1 (centres undefined) | -0.871%

Source: ChEMBL document CHEMBL3988442, “University of Dundee, Small-Polar-MMV Screening Library” (2021)
